Whole data set: some 1,400 sequences, median “thermal melting temperature (Tm) of peptide-HLA complex” near 60, cut for the lowest 2% near 45. Many of the other results were omitted from the sample, so the lowest values are more common in it than they were.
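Note: lysates heated 10 min at 37–73 °C, complexes pulled down with pan-HLA I antibody, peptide signal by DIA-MS relative to 37 °C, Tm where half the complex is unfolded.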

The target in this assay is HLA-B*07:02. Kind of assay: thermal melting temperature (Tm) of peptide-HLA complex; higher = more thermostable pHLA complex. The conditions noted are these: C1R-B*07:02.
RPTGGVGAV: the thermal melting temperature is 54.3 °C.

With SPANLPAVL, the thermal melting temperature was 62.6 °C.

Sequence FPRAPSTSDSV showed a thermal melting temperature of 57.1 °C.

TPLGTRSGL: the thermal melting temperature came out at 55.6 °C.

RPFERTITM gave a thermal melting temperature of 56.5 °C.

In the case of TPRSPPLGL, the thermal melting temperature came out at 62.3 °C.

Sequence HPRAPVLL yielded a thermal melting temperature of 59.5 °C.

On to DPMKARVVL, for which the thermal melting temperature came to 49.3 °C.

On to APREHPFVL, for which the thermal melting temperature is 61 °C.

Sequence KVRGISEVL returned a thermal melting temperature of 60.5 °C.

Regarding SPAEPSVYATL, the thermal melting temperature is 62.8 °C.

On to YPKRPLLGL, for which the thermal melting temperature was determined as 61.3 °C.

As for LPRTVTQLV, the thermal melting temperature amounted to 45.6 °C.

For the sequence RPHAFQVIL, the thermal melting temperature is 60.2 °C.

The sequence IPKLPAVSF displayed a thermal melting temperature of 63.1 °C.

For LPHAVSSLL, the thermal melting temperature amounted to 62.4 °C.

In turn, YLRDTLLAL registered a thermal melting temperature of 53.6 °C.

LPHEVDKSEL: the thermal melting temperature turned out to be 44.8 °C.

In the case of APILRARLLPL, the thermal melting temperature was 47.3 °C.

For the sequence APRQVLDLEDL, the thermal melting temperature is 60.9 °C.

As for QPHLVNIQF, the thermal melting temperature worked out at 41.6 °C.

SPRPALPALL came in with a thermal melting temperature of 60.2 °C.

IPTKKSQVF showed a thermal melting temperature of 58.9 °C.

Sequence FIRNRTLQL registered a thermal melting temperature of 61.5 °C.

On to GVRPFGVSL, for which the thermal melting temperature was determined as 57.4 °C.

SPYPGLRLI registered a thermal melting temperature of 61.8 °C.

APRPDRLVNRL showed a thermal melting temperature of 57.3 °C.

Consider IPRPEVQAL, for which the thermal melting temperature amounted to 54.1 °C.

In turn, RPISVIGGVSL displayed a thermal melting temperature of 62.3 °C.

The sequence LPRQPPMSL came in with a thermal melting temperature of 66.1 °C.

With APYSRPKQL, the thermal melting temperature was 61.5 °C.

With RPAVIGDVL, the thermal melting temperature came out at 59.3 °C.

FPHLREEIL had a thermal melting temperature of 51.6 °C.

As to LPQLPLAAL, the thermal melting temperature turned out to be 59 °C.

For the sequence APKPGGLSL, the thermal melting temperature came to 61.7 °C.

The sequence IPFSNPRVL came in with a thermal melting temperature of 61.4 °C.

The values are drawn from the supplement of paper PMC7726561.
